Records with an inconclusive call do not appear. Where a call stands in place of a potency, no number is given. The source made the active and inactive calls. Calls follow the shape of the dose curve; as a rule, active = well fitted cell-killing curve with a large enough effect; inconclusive = small, poorly fitted or top-dose-only effect; inactive = flat fitted curve, though single readings scatter.

These results are taken from PubChem BioAssay (NCATS).
Potency is read from the fitted curve at half-maximal effect.

A short description of the assay: qHTS of pediatric cancer cell lines to identify multiple opportunities for drug repurposing: Primary screen for BT-37 cells (AID 1347094). Particulars: BT-37 viability, CellTiter-Glo luminescence, 48 h; series mostly up to 57.3 µM; activity change, negative = cytotoxic: at the top concentration. An excerpt:
Drug repurposing or repositioning has been offered as a strategy for drug development in oncology programs. This approach has special potential for childhood cancers and other rare or orphan diseases, where the expected return on new drug development has been a disincentive to pharmaceuticals. […] In this project we exploit the poly-pharmacology of drugs to discover new indications via phenotypic screening of a panel of 19 well-characterized cell lines derived from solid tumors seen in children and adolescents. The goal is to identify approved drugs with previously unrecognized anticancer properties that has the potential to reveal new mechanisms and biological processes involved in carcinogenesis or drug resistance. We employed a titration-based paradigm (quantitative high-throughput screening or qHTS), where all compounds were tested at multiple concentrations for their effect on cell viability. Concentration-response curves (CRCs) were derived directly from the primary screen, and both potency and efficacy values were used to identify compounds with robust bioactivity profiles. We screened the NIH Chemical Genomics Center (NCGC) Pharmaceutical Collection (NPC) and Mechanism Interrogation Plate (MIPE) small molecule collections of approved and investigational compounds against these cell lines; and measured metabolically active cells after 48 hours of compound treatment as a proxy for cell viability. […] Assay Submitter: Nathalia J. Martinez, National Center for Advancing Translational Sciences, National Institutes of Health, Rockville, MD, USA; email: natalia.martinez@nih.gov Shen, M et al. Quantitative high-throughput phenotypic screening of pediatric cancer cell lines identifies multiple opportunities for drug repurposing. Oncotarget 2017 Dec 19;9(4):4758-4772. PMID 29435139.
The cells were obtained from University of North Carolina (UNC), Pediatric Preclinical Testing Program (PPT), and Coriell Institute (CI). qHTS cell viability assay: Cells were assayed in growth media at a density of 500-1,000 cells/well. Five microliters of cells were dispensed into 1,536-well, white, solid-bottom, TC-treated plates (Greiner Bio One) using a multidrop dispenser and incubated at 37 degrees C, 5% CO2, under a humidified atmosphere for 5 hours. Twenty-three nanoliters of compounds and controls (neutral control DMSO or positive control bortezomib at final concentration of 2.3 µM) were subsequently transferred by Kalypsys pintool. For primary screens, the MIPE collection was tested at 11-point dilutions (final concentrations range from 0.78 nM to 46 µM) and the NPC collection at 8-point dilutions (final concentrations range from 0.59 nM to 46 µM). Compounds tested in follow-up screens were assayed at 11-point dilutions. Cells were incubated for 48 hours, followed by addition of 3 µL of CellTiter-Glo (Promega). After a 15 min incubation at room temperature, samples were analyzed for luminescence intensity using a ViewLux High-throughput CCD imager equipped with clear filters.
(Quantitative high-throughput screening tests each substance at several concentrations.)
Take `CC(=O)Oc1ccccc1C(=O)O`: the Potency result is “inactive”. For the compound `C1COC(NC(C2CC2)C2CC2)=N1`, the Potency entry is “inactive”. In the case of `OC(CCN1CCCCC1)(c1ccccc1)C1CC2C=CC1C2` (stereo not given), the Potency result is “inactive”. Still for that read-out and setting: for `COc1ccc2nc(S(=O)Cc3ncc(C)c(OC)c3C)[nH]c2c1` (stereo not given) the value was “inactive”. Turning to `Cc1cnc(Nc2ccc(OCCN3CCCC3)cc2)nc1Nc1cccc(S(=O)(=O)NC(C)(C)C)c1`, the “activity change, negative = cytotoxic” value was -6.9% (inactive).

Consider `O=C1CCc2cc(OCCCCc3nnnn3C3CCCCC3)ccc2N1`, for which the Potency entry is “inactive”. For the compound `Cc1cc(SCc2sc(-c3ccc(C(F)(F)F)cc3)nc2C)ccc1OCC(=O)O`, the “activity change, negative = cytotoxic” value was 3.53% (inactive).

`CCCc1nn(C)c2c(=O)[nH]c(-c3cc(S(=O)(=O)N4CCN(C)CC4)ccc3OCC)nc12`: the “activity change, negative = cytotoxic” value is -11.9% (inactive).

For `Nc1nc2c(ncn2COCCO)c(=O)[nH]1`, the Potency result is “inactive”. Consider `N=c1nc(N2CCCCC2)cc(N)n1O`, for which the Potency result was “inactive”. As to `O=C(O)CCc1ccc(NCc2cccc(Oc3ccccc3)c2)cc1`, the “activity change, negative = cytotoxic” value was 3.65% (inactive). Still for that read-out and setting: with `COc1cc(Nc2ncc3c(n2)-c2ccc(Cl)cc2C(c2c(F)cccc2OC)=NC3)ccc1C(=O)O` the figure was -28.1% (inactive).

With `Cc1csc(NC(=O)c2sc3nc4c(c(C(F)(F)F)c3c2N)CCC4)n1`, the Potency is 8.63 µM (active). Still for that read-out and setting: with `O=c1n(CCCN2CCN(c3cccc(Cl)c3)CC2)nc2ccccn12` the entry was “inactive”. Turning to `Oc1ccc(C2CNCCc3c2cc(O)c(O)c3Cl)cc1` (stereo not given), the Potency entry is “inactive”. For `Cc1cc(-c2ccc(CC(=O)Nc3ccc(-c4cccnc4)cc3)cc2)ccn1`, the “activity change, negative = cytotoxic” value was -17.9% (inactive).

Take `Cc1ccc(N(CC2=NCCN2)c2cccc(O)c2)cc1`: the “activity change, negative = cytotoxic” value was -23.9% (inactive). In the case of `COc1ccc(-c2oc3cc(OC)ccc3c2C(=O)c2ccc(C#N)cc2)cc1`, the Potency is 0.685 µM (active). Same read-out and setting: for `c1ccc([C@H]2CN3CCSC3=N2)cc1` the value was “inactive”.

Turning to `CC(C)(Sc1ccc(CCN(CCCCC2CCCCC2)C(=O)NC2CCCCC2)cc1)C(=O)O`, the Potency was 21.7 µM (active). On the same count and under the same terms, for `N[C@@H]1CONC1=O` the value was “inactive”. On to `CS(=O)(=O)c1ccc(C(=O)Nc2ccc(Cl)c(-c3ccccn3)c2)c(Cl)c1`, for which the “activity change, negative = cytotoxic” value is -2.59% (inactive).

Consider `NC(N)=NC(=O)c1nc(Cl)c(N)nc1N`, for which the Potency entry was “inactive”.

`Nc1ccc(S(=O)(=O)Nc2ccnn2-c2ccccc2)cc1`: the Potency result was “inactive”. For the compound `CCOC(=O)C1=C[C@]2(CC)CCCN3CCc4c(n1c1ccccc41)[C@@H]32`, the “activity change, negative = cytotoxic” value is -19.3% (inactive). On to `Cc1c(C)c2c(c(C)c1O)CCC(C)(COc1ccc(CC3SC(=O)NC3=O)cc1)O2` (stereo not given), for which the Potency result was “inactive”. In the case of `COc1cc(Oc2ccnc3cc(OC)c(OC)cc23)ccc1NC(=O)NC(C)c1nccs1` (stereo not given), the “activity change, negative = cytotoxic” value is -1.49% (inactive). `O=NN(CCCl)C(=O)NCCCl`: the Potency entry is “inactive”. On the same count and under the same terms, with `Cc1c(CN2CCN(C(=O)C(C)C)CC2)sc2c(N3CCOCC3)nc(-c3cnc(N)nc3)nc12` the figure was 0.485 µM (active); with `Cc1ccccc1C(OCCN(C)C)c1ccccc1` (stereo not given), “inactive”. Regarding `CN(C(=O)c1ccc(F)cc1C(F)(F)F)C1CCN(c2nnc(-c3ccnn3C)c3ccccc23)CC1`, the “activity change, negative = cytotoxic” value is -23.4% (inactive). On to `CCc1ccc(CCOc2ccc(CC3SC(=O)NC3=O)cc2)nc1` (stereo not given), for which the Potency entry is “inactive”. Take `O=C1CCCC2=C1C(c1[nH]ncc1Cl)N=C(Nc1nc3ccccc3o1)N2` (stereo not given): the “activity change, negative = cytotoxic” value is -5.08% (inactive). Turning to `O=C(Nc1nc2ccccc2n1CCN1CCOCC1)c1cccc([N+](=O)[O-])c1`, the Potency was 7.69 µM (active).

Regarding `Clc1cccc(Cl)c1NC1=NCCN1`, the Potency entry was “inactive”. Consider `CC(C)(C)OC(=O)CN(Cc1ccc(Cl)cc1)Cc1ccc([N+](=O)[O-])s1`, for which the “activity change, negative = cytotoxic” value was -18% (inactive). Turning to `Cc1cc([C@@H](C)Nc2ccccc2C(=O)O)c2nc(N3CCOCC3)cc(=O)n2c1`, the Potency was 55.9 µM (active).

As for `O=C(Nc1ccc(F)c(C(F)(F)F)c1)Nc1nnc(-c2ccncc2)s1`, the “activity change, negative = cytotoxic” value was -16.3% (inactive). Turning to `NC[C@H](O)c1ccc(O)c(O)c1`, the Potency result was “inactive”. On to `NC(=O)c1cnccn1`, for which the Potency result was “inactive”.
